Source: PubChem (several laboratories)
Mcl1-Bid inh – disrupts binding of human Mcl-1 to Bid peptide | 220,000 compounds, 0.97% hits | TR-FRET Mcl-1/Bid-Dy647 peptide binding, 1536-well | AID 1021 | inhibition, % at 21.7 µM;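 active = compounds that cut the binding signal by more than half at the single screening dose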;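 also: His-tagged Mcl-1 with europium anti-His antibody binding Bid BH3 peptide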
Target sequence (Q07820 whole entry, looked up): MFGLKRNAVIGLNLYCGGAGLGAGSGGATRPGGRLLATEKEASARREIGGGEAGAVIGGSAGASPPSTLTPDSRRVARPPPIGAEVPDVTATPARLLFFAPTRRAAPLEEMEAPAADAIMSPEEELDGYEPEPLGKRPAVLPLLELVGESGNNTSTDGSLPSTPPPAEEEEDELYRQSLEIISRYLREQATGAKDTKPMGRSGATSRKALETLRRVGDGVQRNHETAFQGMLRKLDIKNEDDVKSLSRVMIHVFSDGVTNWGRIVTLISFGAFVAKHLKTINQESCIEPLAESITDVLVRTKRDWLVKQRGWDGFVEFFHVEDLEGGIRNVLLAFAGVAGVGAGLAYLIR
BCLXL inh – inhibitors of human Bcl-xL | Q07817 | GST-Bcl-xL / FITC-Bim BH3 peptide fluorescence polarization | inhibition, % at 10.9 µM | 320,000 compounds, 0.7% hits;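 active = inhibition above the mean of all tested compounds plus 3 SD, cutoff set per campaign, cut at about 30% in these data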;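 also: inhibitors lower millipolarization by displacing the labeled peptide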
Target sequence (Q07817 whole entry, looked up): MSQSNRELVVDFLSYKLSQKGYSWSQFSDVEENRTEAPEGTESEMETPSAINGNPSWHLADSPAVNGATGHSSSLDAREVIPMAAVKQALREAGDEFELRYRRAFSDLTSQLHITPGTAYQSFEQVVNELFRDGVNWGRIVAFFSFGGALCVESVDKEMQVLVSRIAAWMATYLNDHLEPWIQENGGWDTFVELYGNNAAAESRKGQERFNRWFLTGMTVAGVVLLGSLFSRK
Mcl1 Noxa PPI – Mcl-1/Noxa interaction inhibition; Q07820; TR-FRET Mcl-1/Noxa peptide binding, 2 h; inhibition, % at 21.7 µM; 220,000 compounds, 1.5% hits;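 active = compounds that cut the protein-peptide binding signal by more than 50% relative to plate controls in a single-dose test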;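 also: His-tagged Mcl-1 with rhodamine Noxa BH3 peptide and terbium anti-His antibody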
MCL1 BIM primary – inhibitors of human MCL1 binding to BIM-BH3 peptide; 320,000 compounds, 0.68% hits; GST-MCL1 / FITC-Bim-BH3 fluorescence polarization; AID 2057; inhibition, % at 10.9 µM;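 active = inhibition above the mean inhibition of all tested compounds plus 3 SD, set per campaign, cut at about 40% in these data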;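 also: higher means more loss of mP so more displacement of Bim peptide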
Mcl-1 Bim block – disrupts Bim peptide binding to human Mcl-1. inhibition, % at 10 µM. Bead-based flow cytometry, Bim peptide-Mcl-1 binding. Q07820. 190,000 compounds, 0.1% hits; in the data active = inhibition above about 40%
GLD-1 TGE inh – GLD-1-TGE RNA interaction inhibition (C. elegans). AID 2280. Q17339. 320,000 compounds, 0.44% hits. inhibition, % at 5.96 µM. purified GLD-1 + fluorescein TGE RNA, fluorescence polarization;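 active = percent inhibition above a per-plate cutoff, the plate mean of test compounds plus 3 SD, cut at about 30% in these data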
Numbers stand for hits; – = inactive; · = no result given. Shown are actives, neighbours in structure and some others; about 2.3% of the full set was active somewhere.

SMILES	Mcl1-Bid inh	BCLXL inh	Mcl1 Noxa PPI	MCL1 BIM primary	Mcl-1 Bim block	GLD-1 TGE inh
Cc1occc(=O)c1O	–	–	–	–	–	–
CCN(CC)C(=O)C1CCCN(c2ccc([N+](=O)[O-])cc2/C=N/NC(=O)c2cccc([N+](=O)[O-])c2)C1 (centres undefined)	63	–	–	–	–	–
COc1ccc(Cc2c(O)nc(SC)n(C(C)=O)c2=O)cc1	–	–	–	–	67.0	–
COc1c2ccccc2c(OC)c2ccccc12	–	–	–	–	–	–
O=C(/C=C/c1ccco1)NC(=S)Nc1cc(-c2nc3ccccc3s2)ccc1Cl	63	–	64	–	–	–
CC1CC(C)CN(C(=O)COC(=O)c2ccc3c(c2)OCCO3)C1 (centres undefined)	·	·	·	·	·	–
C/C(=N/NC(=O)c1ccc(Cl)s1)c1ccc(NC(=O)COc2ccc(Cl)cc2)cc1	54.6	–	–	–	–	–
Cc1nnc(Sc2cc(NCCCO)c([N+](=O)[O-])c3nonc23)s1	–	·	79	·	–	·
O=C(CN1c2cccc3cccc(c23)S1(=O)=O)NCc1ccc(F)cc1	·	·	·	·	·	–
Cc1cc(C(F)F)n2nc(C(=O)Nc3sc4c(c3C(N)=O)CCC4)nc2n1	–	–	73.6	–	–	–
O=C1NC(CCc2ccccc2)C(=O)N1Cc1ccccc1Cl (centres undefined)	95.2	–	–	–	–	–
CCOC(=O)C1CCN(C(=O)c2ccc3c(c2)C(=O)N(c2ccccc2C)C3=O)CC1	·	–	·	–	·	–
CC(=O)n1c2ccccc2c2ccccc21	–	–	–	–	–	–
O=C(Nc1nccs1)c1cccc(N2C(=O)c3cccc4c([N+](=O)[O-])ccc(c34)C2=O)c1	101	43	93	47	–	69
O=C(O)/C=C\c1cccc(-n2nnnc2SCc2ccccc2F)c1	·	–	·	–	·	–
COc1cc(-c2nc3cnccn3c2Nc2ccccc2)ccc1O	–	–	55	–	–	–
CCCCc1nnc2c(N(C)S(=O)(=O)c3ccccc3)nc3ccccc3n12	55.1	–	–	–	·	–
CN1CCC(N(C)C(=O)CNC(=O)c2ccc(C(C)(C)C)cc2)CC1	–	–	57.5	–	–	–
CCn1nc(C(=O)Nc2ccc(S(=O)(=O)Nc3nccs3)cc2)c2ccccc2c1=O	–	–	64	–	–	–
COc1ccc(-n2nc(C(=O)NCC(=O)NCCCN3CCOCC3)c3ccccc3c2=O)cc1OC	·	–	·	–	·	–
N#C/C(=C\c1ccc(C(=O)O)cc1)c1nc2sc3c(c2c(=O)[nH]1)CCCC3	–	·	74	·	·	·
C=C(C)C(=O)Nc1cccc(C2=NOC3(C2)C[C@@H](C(N)=O)N(C(=O)C(=C)C)C3)c1 (some centres undefined)	–	–	82.3	–	·	–
CCC(=O)OCCNc1cc(Sc2nc3ccccc3[nH]2)c2nonc2c1[N+](=O)[O-]	–	–	57	–	–	–
Cc1c(Br)cc(C(=O)O)c(C)c1C	–	–	–	–	–	–
O=C(CCNC(=O)c1ccccc1)Nc1ccc(Cl)c(S(=O)(=O)N2CCCCC2)c1	·	·	·	·	·	–
SMILES	Mcl1-Bid inh	BCLXL inh	Mcl1 Noxa PPI	MCL1 BIM primary	Mcl-1 Bim block	GLD-1 TGE inh
CC(/C=C/c1ccco1)=N/NC(=O)Cc1cccs1	–	–	87.1	–	–	–
CCOc1cc(/C=C(/C#N)c2nc3ccccc3[nH]2)ccc1OCc1ccc(C(=O)O)o1	–	–	51.5	–	–	–
Cc1ccc(CNC(=O)COC(=O)c2cccnc2Cl)cc1	·	·	·	·	·	–
CCn1cc(C(=O)Nc2ccccc2C(=O)OC)cn1	·	–	·	–	·	–
N#Cc1cccc(C(=O)Nc2ccc(S(=O)(=O)Nc3nccs3)cc2)c1	·	·	·	·	·	–
O=C(CN1C(=O)c2ccccc2C1=O)Nc1ccc(S(=O)(=O)N2CCOCC2)cc1	–	–	–	–	–	–
NC(=O)c1ccsc1NC(=O)c1ccc(N2CCCC2=O)cc1	–	–	54.9	–	–	–
CN1CCC(N(C)S(=O)(=O)c2ccc(C(C)(C)C)cc2)CC1	·	–	·	–	·	–
CC(C)c1ccc(/C=N/NC(=O)c2ccccc2Cl)cc1	–	–	–	–	45	–
CCc1cc2cc(C)cc(C)c2[nH]c1=S	–	–	60	–	–	–
CN1CCc2c(sc3c2c(=O)n(-c2ccc(Cl)cc2)c2nncn32)C1	–	–	–	–	–	–
COc1cc(C)c(CNc2cccc(C)c2)cc1C	–	–	–	–	–	–
CCNC(=O)C1CCCN1S(=O)(=O)c1ccc2ccccc2c1 (centres undefined)	·	–	·	–	·	–
COc1cc(C2C(C#N)=C(N)Oc3cc(C)oc(=O)c32)cc2c1OCO2 (centres undefined)	–	–	51	–	–	–
CCCCC1C(=O)N(c2ccccc2)N(c2ccc(O)cc2)C1=O (centres undefined)	·	–	·	–	·	–
CCc1c(C)sc(NC(=O)CC#N)c1C#N	–	–	62	–	–	–
CC(C)NC(=O)c1sc2nc(-c3cccs3)cc(-c3cccs3)c2c1N	–	–	52	–	–	–
CCOc1ccc(N2C(=O)/C(=C\c3ccc(O)c(OC)c3)S(=O)(=O)C2c2cccc([N+](=O)[O-])c2)cc1 (centres undefined)	–	–	72	–	–	–
CCCCCCC(=O)O	·	·	·	·	·	–
O=C(CSc1nc2ccccc2c(=O)[nH]1)c1ccc(O)cc1O	–	·	–	·	–	·
COC(=O)C1=C(C(=O)OC)[C@@H]2N(Cc3ccccc3)c3ccccc3[C@@]23C[C@@H](CO)N(C(=O)NC2CCCC2)C3=N1	–	–	–	–	·	–
N#C/C(=C\Nc1ccc2cn[nH]c2c1)c1nc(-c2ccc(Cl)cc2)cs1	58	–	53	–	–	–
Cc1ccc2c(c1)[C@H]1[C@H](CO2)[C@H](c2ccccc2)[C@]2(C)C(=O)NCC(=O)N12	·	–	·	–	·	–
c1coc(-c2nc3c4c5c(sc4ncn3n2)CCCC5)c1	96.8	–	–	–	–	–
COc1ccccc1NC(=O)CSC(N)=O	–	–	–	–	–	–
SMILES	Mcl1-Bid inh	BCLXL inh	Mcl1 Noxa PPI	MCL1 BIM primary	Mcl-1 Bim block	GLD-1 TGE inh
Cn1c2c(c(=O)n(C)c1=O)C(NS(=O)(=O)c1ccc(Cl)cc1)(C(F)(F)F)C(=O)N2 (centres undefined)	–	–	53	–	–	–
COc1cc2cc[n+](Cc3ccc([N+](=O)[O-])cc3)cc2cc1OC	·	–	·	–	·	–
COc1ccccc1NC(=O)CSc1nc2ccccc2cc1Cc1ccccc1	73	–	–	–	–	–
COc1ccccc1NC(=O)CCc1nnc2ccc(N3CCN(C)CC3)nn12	·	–	·	–	·	–
O=C(c1cc(-c2ccco2)nc2ccccc12)N1CCN(c2ccc(F)cc2)CC1	–	–	–	–	–	–
CCC(C(=O)N1CCOCC1)n1nc(C)n2c(cc3cc(C)ccc32)c1=O (centres undefined)	·	–	·	–	·	–
